Targets with a hit are over-represented here; the source holds about 7,900 in all. About 0.6% of all pairs of compound and target were hits.
Tests used:
Assay in all cases: log2 fold change, soluble protein after heating vs DMSO (PISA); higher = thermal stabilisation; K562 cells, 10 uM, 30 min; active = over 0.2 and 3.5 SD of the protein, either way, in both replicates (recomputed)
[1] = compound: C1=CC=C(C=C1)[C@H](COC2=CC3=C(C=C2)NC(=O)N3)NC(=O)C4=CC=CN(C4=O)CC5=CC(=C(C=C5)F)F
Method in brief: (§1)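 K562 cells at 2×10^6 cells/mL were exposed to 10 μM compound for 30 min, then aliquots were heated for 3 min across 48°C-58°C, pooled, and extracted in PBS containing 0.5% NP-40 at 4°C. The supernatant after 21,000xg for 90 min was taken as soluble protein and measured by TMTpro 16plex LC-MS/MS with channel sums equalised. Thermal stability is reported relative to control samples, with values from duplicates. Fold changes are given on a log2 scale.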

[2] = compound: CC1=C(SC2=C1C(=N[C@H](C3=NN=C(N32)C)CC(=O)N)C4=CC=C(C=C4)Cl)C
Method in brief: as §1

[3] = compound: CC1=C2C(=CC=C1)N=C(N(C2=O)C3=CC=CC=C3C)CN4C=NC5=C(N=CN=C54)N
Method in brief: as §1

[4] = compound: Cc1sc2c(c1C)C(c1ccc(Cl)cc1)=N[C@@H](CC(=O)OC(C)(C)C)c1nnc(C)n1-2
Method in brief: as §1

[5] = compound: c1ccc([C@@H]2C[C@H]2NC2CCNCC2)cc1
Method in brief: as §1

Measured: log2 fold change

SPPL2B (UniProt Q8TCT7)
Chain of UniProt Q8TCT7 (Q8TCT7 whole entry, looked up): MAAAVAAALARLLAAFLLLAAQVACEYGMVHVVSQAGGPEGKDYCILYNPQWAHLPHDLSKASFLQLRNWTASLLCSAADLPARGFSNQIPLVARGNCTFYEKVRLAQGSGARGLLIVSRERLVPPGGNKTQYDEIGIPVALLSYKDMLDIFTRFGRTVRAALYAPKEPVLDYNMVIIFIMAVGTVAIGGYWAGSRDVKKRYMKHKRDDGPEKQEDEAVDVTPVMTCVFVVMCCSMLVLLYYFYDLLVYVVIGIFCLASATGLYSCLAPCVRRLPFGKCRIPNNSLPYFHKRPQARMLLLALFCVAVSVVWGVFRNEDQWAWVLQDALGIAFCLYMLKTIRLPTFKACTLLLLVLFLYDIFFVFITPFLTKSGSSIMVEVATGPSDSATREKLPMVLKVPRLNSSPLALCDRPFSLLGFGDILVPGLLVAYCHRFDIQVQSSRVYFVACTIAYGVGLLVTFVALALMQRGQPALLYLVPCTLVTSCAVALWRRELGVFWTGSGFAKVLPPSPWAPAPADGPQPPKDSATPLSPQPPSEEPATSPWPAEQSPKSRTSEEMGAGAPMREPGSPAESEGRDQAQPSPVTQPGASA
inactive: [1] 0.039 | [2] 0.132 | [3] 0.049 | [4] 0.024 | [5] -0.022

SYK (UniProt P43405)
inactive: [1] 0.21 | [2] -0.221 | [3] -0.041 | [4] 0.132 | [5] -0.105

SRRM2 (UniProt Q9UQ35)
inactive: [1] -0.005 | [2] -0.015 | [3] 0 | [4] 0.05 | [5] 0.037

TIAL1 isoform 2 (UniProt Q01085)
Chain of UniProt Q01085 (Q01085 whole entry, looked up): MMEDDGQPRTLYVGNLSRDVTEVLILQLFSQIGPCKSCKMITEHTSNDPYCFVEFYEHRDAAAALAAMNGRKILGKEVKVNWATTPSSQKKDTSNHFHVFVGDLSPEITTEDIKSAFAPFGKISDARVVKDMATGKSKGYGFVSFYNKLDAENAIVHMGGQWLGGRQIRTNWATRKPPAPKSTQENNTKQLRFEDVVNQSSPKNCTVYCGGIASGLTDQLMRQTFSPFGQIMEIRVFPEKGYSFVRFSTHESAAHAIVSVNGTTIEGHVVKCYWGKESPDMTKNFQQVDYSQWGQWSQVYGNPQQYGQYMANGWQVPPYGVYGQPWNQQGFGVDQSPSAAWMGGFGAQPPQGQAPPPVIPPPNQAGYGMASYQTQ
inactive: [1] -0.023 | [2] 0.049 | [3] 0.015 | [4] 0.043 | [5] -0.024

SLC4A2 (UniProt P04920)
Chain of UniProt P04920 (P04920 whole entry, looked up): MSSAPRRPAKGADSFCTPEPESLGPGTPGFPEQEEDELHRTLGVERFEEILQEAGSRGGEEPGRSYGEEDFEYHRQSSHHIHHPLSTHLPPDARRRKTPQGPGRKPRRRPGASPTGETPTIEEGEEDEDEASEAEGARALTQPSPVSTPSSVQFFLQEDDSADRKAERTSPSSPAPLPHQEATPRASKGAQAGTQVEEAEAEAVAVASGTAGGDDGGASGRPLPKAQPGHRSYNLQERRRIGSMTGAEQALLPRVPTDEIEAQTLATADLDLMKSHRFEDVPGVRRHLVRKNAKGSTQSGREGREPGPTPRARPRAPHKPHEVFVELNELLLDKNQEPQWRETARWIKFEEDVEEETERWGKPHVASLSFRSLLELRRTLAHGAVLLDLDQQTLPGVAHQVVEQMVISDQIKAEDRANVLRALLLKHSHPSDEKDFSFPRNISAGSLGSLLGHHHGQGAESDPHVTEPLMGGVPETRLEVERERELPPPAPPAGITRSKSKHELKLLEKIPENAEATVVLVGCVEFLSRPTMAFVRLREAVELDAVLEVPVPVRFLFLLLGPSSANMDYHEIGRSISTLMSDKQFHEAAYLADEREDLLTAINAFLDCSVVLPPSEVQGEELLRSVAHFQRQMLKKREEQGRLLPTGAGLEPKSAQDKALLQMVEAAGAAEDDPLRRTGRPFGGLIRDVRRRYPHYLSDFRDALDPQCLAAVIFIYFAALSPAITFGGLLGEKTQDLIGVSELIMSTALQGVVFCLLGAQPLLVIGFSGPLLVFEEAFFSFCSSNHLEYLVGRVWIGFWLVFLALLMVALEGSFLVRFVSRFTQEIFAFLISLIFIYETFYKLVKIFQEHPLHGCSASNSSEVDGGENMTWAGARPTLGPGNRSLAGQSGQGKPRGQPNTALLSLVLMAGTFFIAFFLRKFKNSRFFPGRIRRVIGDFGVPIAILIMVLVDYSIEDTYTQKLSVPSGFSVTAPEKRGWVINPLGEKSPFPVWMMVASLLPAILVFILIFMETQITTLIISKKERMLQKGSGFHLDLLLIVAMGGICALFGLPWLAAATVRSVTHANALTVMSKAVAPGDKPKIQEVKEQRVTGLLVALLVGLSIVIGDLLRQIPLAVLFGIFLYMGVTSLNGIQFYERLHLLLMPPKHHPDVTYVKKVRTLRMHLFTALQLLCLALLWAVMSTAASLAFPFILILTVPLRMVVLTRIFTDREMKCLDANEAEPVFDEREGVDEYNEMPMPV
inactive: [1] -0.042 | [2] 0.016 | [3] 0.019 | [4] -0.038 | [5] 0.088

SPAG9 isoform 4 (UniProt O60271)
Chain of UniProt O60271 (O60271 whole entry, looked up): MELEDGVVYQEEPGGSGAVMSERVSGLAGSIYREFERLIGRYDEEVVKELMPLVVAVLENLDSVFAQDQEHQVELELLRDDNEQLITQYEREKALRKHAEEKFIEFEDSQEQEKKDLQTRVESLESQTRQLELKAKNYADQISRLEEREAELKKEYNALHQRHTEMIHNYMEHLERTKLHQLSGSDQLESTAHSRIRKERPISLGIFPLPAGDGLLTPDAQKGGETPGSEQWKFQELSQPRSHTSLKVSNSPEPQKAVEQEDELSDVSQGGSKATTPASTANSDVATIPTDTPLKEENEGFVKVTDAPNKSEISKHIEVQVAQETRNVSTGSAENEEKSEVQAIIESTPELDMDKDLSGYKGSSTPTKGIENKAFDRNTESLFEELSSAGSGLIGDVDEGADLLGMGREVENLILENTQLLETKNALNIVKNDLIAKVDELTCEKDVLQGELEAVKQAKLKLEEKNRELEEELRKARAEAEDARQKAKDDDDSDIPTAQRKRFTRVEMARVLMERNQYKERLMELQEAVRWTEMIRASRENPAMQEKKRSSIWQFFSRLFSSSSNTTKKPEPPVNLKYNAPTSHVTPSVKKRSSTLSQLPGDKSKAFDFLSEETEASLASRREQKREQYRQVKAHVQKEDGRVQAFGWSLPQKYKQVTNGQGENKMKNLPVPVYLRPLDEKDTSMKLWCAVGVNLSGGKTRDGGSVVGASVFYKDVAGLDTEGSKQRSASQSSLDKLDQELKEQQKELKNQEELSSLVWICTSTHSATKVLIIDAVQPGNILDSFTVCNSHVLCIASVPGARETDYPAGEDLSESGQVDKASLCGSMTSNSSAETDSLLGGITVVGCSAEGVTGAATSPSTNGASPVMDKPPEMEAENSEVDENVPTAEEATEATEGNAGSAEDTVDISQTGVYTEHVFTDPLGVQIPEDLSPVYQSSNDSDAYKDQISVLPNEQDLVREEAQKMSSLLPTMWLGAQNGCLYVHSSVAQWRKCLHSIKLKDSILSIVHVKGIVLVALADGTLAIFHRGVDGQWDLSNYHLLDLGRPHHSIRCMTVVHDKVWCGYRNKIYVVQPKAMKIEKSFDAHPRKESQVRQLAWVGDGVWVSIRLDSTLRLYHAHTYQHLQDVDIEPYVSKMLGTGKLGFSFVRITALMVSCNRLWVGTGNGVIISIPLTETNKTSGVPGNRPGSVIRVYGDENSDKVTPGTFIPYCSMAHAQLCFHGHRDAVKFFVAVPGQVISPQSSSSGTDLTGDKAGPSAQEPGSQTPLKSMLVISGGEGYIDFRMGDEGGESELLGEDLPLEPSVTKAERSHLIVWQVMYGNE
inactive: [1] 0.15 | [2] 0.006 | [3] -0.048 | [4] 0.028 | [5] 0.025

SMC5 (UniProt Q8IY18)
Chain of UniProt Q8IY18 (Q8IY18 whole entry, looked up): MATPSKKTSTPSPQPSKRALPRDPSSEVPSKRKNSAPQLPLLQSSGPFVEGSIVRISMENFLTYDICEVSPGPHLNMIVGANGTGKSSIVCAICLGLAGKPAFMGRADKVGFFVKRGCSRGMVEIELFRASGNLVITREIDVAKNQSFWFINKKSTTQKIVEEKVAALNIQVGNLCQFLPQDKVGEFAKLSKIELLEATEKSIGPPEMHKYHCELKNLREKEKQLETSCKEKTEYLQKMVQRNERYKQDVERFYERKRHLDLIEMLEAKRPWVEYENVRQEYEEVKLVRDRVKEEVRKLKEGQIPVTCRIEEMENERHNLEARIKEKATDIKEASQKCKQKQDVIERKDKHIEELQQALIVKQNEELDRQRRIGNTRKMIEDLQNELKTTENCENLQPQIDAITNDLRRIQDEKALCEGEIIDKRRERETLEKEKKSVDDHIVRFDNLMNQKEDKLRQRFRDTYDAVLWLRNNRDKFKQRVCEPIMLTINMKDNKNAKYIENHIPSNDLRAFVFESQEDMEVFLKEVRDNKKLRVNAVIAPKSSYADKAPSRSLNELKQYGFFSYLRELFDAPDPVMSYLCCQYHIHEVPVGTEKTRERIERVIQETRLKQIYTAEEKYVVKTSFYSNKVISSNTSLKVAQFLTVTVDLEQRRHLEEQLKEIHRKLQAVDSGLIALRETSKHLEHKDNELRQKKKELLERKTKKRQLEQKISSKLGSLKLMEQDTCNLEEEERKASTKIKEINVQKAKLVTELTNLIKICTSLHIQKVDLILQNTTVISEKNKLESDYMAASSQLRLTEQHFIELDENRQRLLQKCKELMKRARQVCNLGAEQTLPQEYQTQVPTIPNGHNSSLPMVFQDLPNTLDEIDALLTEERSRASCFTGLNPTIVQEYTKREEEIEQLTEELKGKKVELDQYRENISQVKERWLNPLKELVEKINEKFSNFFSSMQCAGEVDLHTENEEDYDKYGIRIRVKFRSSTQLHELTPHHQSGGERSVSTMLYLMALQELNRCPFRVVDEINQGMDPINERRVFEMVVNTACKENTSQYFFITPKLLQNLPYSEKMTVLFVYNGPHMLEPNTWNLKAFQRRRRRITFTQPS
inactive: [1] 0.017 | [2] 0.045 | [3] -0.006 | [4] -0.028 | [5] -0.005

TIPRL (UniProt O75663)
Chain of UniProt O75663 (O75663 whole entry, looked up): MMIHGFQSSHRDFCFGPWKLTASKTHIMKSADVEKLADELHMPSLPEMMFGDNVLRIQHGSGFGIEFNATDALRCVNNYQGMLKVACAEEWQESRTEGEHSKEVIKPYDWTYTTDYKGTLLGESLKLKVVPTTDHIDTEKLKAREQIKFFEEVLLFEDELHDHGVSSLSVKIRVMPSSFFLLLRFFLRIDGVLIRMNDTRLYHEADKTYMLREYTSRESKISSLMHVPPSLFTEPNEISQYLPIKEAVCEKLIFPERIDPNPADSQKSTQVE
inactive: [1] -0.078 | [2] 0.07 | [3] 0.083 | [4] 0.001 | [5] -0.007

SLC25A4 (UniProt P12235)
inactive: [1] -0.001 | [2] -0.034 | [3] 0.062 | [4] -0.049 | [5] 0.05
